Compound activity deposited in PubChem by several laboratories.
Rows were chosen to be rich in hits. Some 3.6% of all compounds tested hit in one or more screens of this group.
TROY signal inh: inhibitors of TROY-driven NF-kB signaling, primary screen, Q293 LMP1-TROYcd cells, NF-kB luciferase, uHTS; AID 1347056, 2019; inhibition, % at 10 µM; hit rate 0.98% among 360,000; Q293 LMP1-TROYcd NF-kB luciferase reporter, 4 h;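 active = compounds whose plate-normalised and pattern-corrected inhibition of the luciferase reporter signal at the single screening dose is 50% or more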
TWEAK Fn14 block: inhibitors of TWEAK-Fn14 signaling, primary screen, luciferase reporter cells, uHTS | TWEAK-stimulated Fn14 reporter cells, luciferase luminescence, 8 h | inhibition, % at 10 µM | hit rate 2% among 360,000 | AID 1159606, 2016; in the data active = inhibition above about 50%
LGR2 inh: inhibitors of bursicon-induced LGR2 CRE-luciferase signal, primary screen, cell-based, HEK293, CRE-luciferase reporter, bursicon stimulation. bursicon-stimulated, 4 h. inhibition, % at 9.99 µM. hit rate 0.35% among 380,000;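 active = drop in luminescence signal, shown as inhibition above about 50% in the replicate tests, limit read from the data, passing the limit was not always enough; inconclusive = probably only some replicates passing the limit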;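 also: agonist challenge used bursicon conditioned medium at about half maximal strength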
EBV LMP1 NFkB: EBV LMP1-driven NF-kappaB luciferase reporter inhibitors, primary screen, cell-based, luminescence, single point; LMP1-induced NF-kappaB luciferase reporter cells; inhibition, % at 12.5 µM; hit rate 0.69% among 350,000; in the data active = inhibition above about 41%; inconclusive = no clear call, values can overlap the other calls;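 also: 0% = neutral control wells and 100% = reference inhibitor control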
HSF1 inh: HSF1 inhibitors in luciferase reporter cells, primary screen, cell-based, NIH3T3, luminescence | NIH3T3-HGL HSE-luciferase, MG132-induced, luminescence 8 h; stronger effect = lower value | activity change, negative = inhibition, % at 7.5 µM (by protocol) | hit rate 0.77% among 300,000;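 active = more than half of replicate wells show activity change below -50%, luminescence cut by over half; inconclusive = some wells, but at most half, below -50%; inactive = no replicate well below -50%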;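 also: luciferase reports HSF-1 transcriptional activity via heat shock element; 0% = median of DMSO wells and -100% = zero luminescence signal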
HSF-1 act: HSF-1 activators, primary screen, NIH3T3-HGL cells, MG132 stress, luminescence, single point; AID 504408, 2011; NIH3T3-HGL HSF-1 luciferase reporter, 8 h; 100% = twice DMSO control signal; activation, % at 9 µM; hit rate 1.7% among 300,000;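 active = mean replicate activation of at least 50% with a set share of replicates each reaching 50%; inconclusive = only one of those two conditions met; inactive = mean below 50% and too few replicates reaching it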;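 also: 0% = median of the neutral control wells and 100% = twice that signal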
Numbers without * were called inactive; u = inconclusive; x = no result shown.

SMILES	TROY signal inh	TWEAK Fn14 block	LGR2 inh	EBV LMP1 NFkB	HSF1 inh	HSF-1 act
O=C1c2ccccc2C(=O)c2c(Nc3ccc(CCO)cc3)ccc(O)c21	6.4	12.0	14.0	-6.8	-7.8	-17.2
CC(=O)N1CCc2cc(Br)cc(S(=O)(=O)NCCCN(C)Cc3ccccc3)c21	-3.9	98.1*	2.5	-10.5	-2.4	-1.5
Cc1ccc(OCC(=O)Nc2ccc3c(c2)nc(CCN2CCOCC2)n3C)cc1	6.2	-6.3	x	8.4	25.0	32.4
CC(C)NC(=O)Nc1ccc2c(c1)C(=O)N([C@@H](C)CO)C[C@@H](C)[C@H](CN(C)C(=O)CCCN(C)C)OCCCC[C@@H](C)O2	x	x	4.3	x	x	x
O=C(N/N=C/c1ccc([N+](=O)[O-])s1)c1ccccc1	-24.6	-11.7	15.8	16.8	1.7	12.7
N#Cc1nc(-c2ccco2)oc1NCCc1ccccc1	x	61.5*	x	-6.1	5.7	34.6
O=C1CC(c2ccco2)Cc2nc(Nc3nc(-c4ccccc4)c4ccccc4n3)ncc21 (configuration not stated)	-2.7	1.3	x	77.2*	1.0	0.5
COc1ccc(-c2cc(C(=O)Nc3cccc(O)c3)no2)cc1	30.5	66.8*	34.8	4.4	12.5	-8.9
COC(=O)c1cc(S(=O)(=O)C(C)C)c(S(C)=O)s1 (configuration not stated)	-2.3	26.3	14.6	-13.6	52.8	90.1*
CC1(Cc2ccc(Cl)cc2)C(=O)Nc2ccc(-c3cccnc3)cc21 (configuration not stated)	53.4*	83.6*	19.2	x	x	x
Cc1cc(CN(C)C(=O)c2cc(COc3ccc4ncccc4c3)on2)on1	0.8	27.1	11.9	23.4	-4.1	-16.7
Cc1cc(=O)oc(C)c1C(=O)NCCCN1CCN(c2ccc(F)cc2)CC1	8.0	-4.2	x	11.6	0.8	8.7
Cc1nonc1NC(=O)CSc1nc(CCC2CCCC2)nc2ccccc12	3.0	46.5	5.2	-1.3	9.9	8.0
O=[N+]([O-])c1ccc(NN=Cc2ccc(O)cc2O)nc1	-15.1	7.4	8.0	3.5	x	x
CN1C(=O)c2cc(NC(=O)c3cscn3)ccc2OC[C@H]2O[C@@H](CC(=O)N3CCCCC3)CC[C@H]21	x	x	4.0	x	x	x
COc1ccc(NC(=O)/C(Cl)=C(/Cl)S(=O)(=O)Cc2ccc(C)cc2)cn1	85.5*	103.0*	x	86.7*	11.8	45.9
O=C(Cc1ccccc1)N[C@@H]1C=C[C@@H](CC(=O)N2CCOCC2)O[C@H]1CO	x	x	-0.3	x	x	x
Cc1sc2ncnc(NCC3COc4ccccc4O3)c2c1C (configuration not stated)	40.5	57.5*	11.9	48.6*	5.2	18.4
Cc1ccc2oc(C(=O)Nc3ccc(S(=O)(=O)Nc4onc(C)c4C)cc3)c(C)c2c1	-19.6	-0.8	-8.6	65.9*	-0.1	12.8
Cc1ccc2[nH]c3c(NCCN4CCOCC4)ncnc3c2c1	-24.4	-16.8	x	4.7	-0.1	-0.2
O=C(CN1CCN(S(=O)(=O)c2cc(C(F)(F)F)ccc2Cl)CC1)N1CCc2ccccc2C1	18.8	-11.7	-9.2	-1.6	x	x
Cc1ccc(C)c(Cn2nnc3c(=O)[nH]c(C4CCN(C(=O)c5cccs5)CC4)nc32)c1	11.0	1.9	x	-24.0	26.9	75.8*
COc1cc(S(=O)(=O)NCc2cccnc2)c(OC)cc1Br	50.3*	8.8	x	-4.2	-7.1	-10.5
Cc1cc(N2CCN(S(=O)(=O)c3ccc(Cl)cc3)CC2)c2ccccc2n1	52.7*	30.6	x	-6.6	11.1	20.3
COc1ccccc1NC(=O)C(=O)N/N=C(\C)CC(=O)Nc1ccccc1C(F)(F)F	-11.9	2.2	10.7	47.0*	-6.1	17.4
SMILES	TROY signal inh	TWEAK Fn14 block	LGR2 inh	EBV LMP1 NFkB	HSF1 inh	HSF-1 act
Cc1cc(C(=O)CN2C(=O)c3ccccc3S2(=O)=O)c(C)n1CC1CCCO1 (configuration not stated)	44.9	106.2*	x	80.0*	u	-55.6
N=c1c(C(=O)NCC2CCCO2)cc2c(=O)n3ccccc3nc2n1Cc1ccc(Cl)cc1 (configuration not stated)	-2.5	-23.1	2.3	-3.0	8.2	56.8*
C[C@H]1CN([C@@H](C)CO)C(=O)Cc2cc(NS(=O)(=O)c3ccccc3)ccc2O[C@H]1CN(C)C(=O)Nc1ccc2c(c1)OCO2	x	x	13.1	x	x	x
CCc1cc2c(=O)n(C(C)C(=O)OC3CCCCC3)cnc2s1 (configuration not stated)	-47.9	-35.1	-87.8	-23.9	31.8	66.5*
CCOc1cc2c(cc1OCC)C(c1ccc(F)cc1)NCC2 (configuration not stated)	-17.1	17.5	1.5	-0.5	-2.0	2.7
CCc1cc2c(Sc3nc4ccccc4s3)ncnc2s1	-21.1	94.5*	-3.4	43.3*	62.3	98.8*
COc1ccc(-c2cn3cccc(C)c3n2)cc1F	-28.7	-32.4	-81.8	-37.8	22.8	41.5
O=C(/C=C/c1ccnc2ccccc12)c1cccs1	70.3*	65.5*	1.7	3.5	x	x
C[C@H](CO)N1C[C@H](C)[C@@H](CN(C)Cc2ccc(Oc3ccccc3)cc2)Oc2ncc(-c3ccncc3)cc2C1=O	x	x	12.8	x	x	x
O=C(Nn1cnnc1)c1ccncc1	-3.7	-1.1	x	0.9	7.7	-13.0
C[C@@H]1CN([C@@H](C)CO)C(=O)c2cc(C3=CCCC3)cnc2O[C@@H]1CN(C)Cc1ccccc1C(=O)O	x	x	-1.4	x	x	x
COc1ccc(-n2c(C)cc(/C=C3\SC(=O)NC3=O)c2C)cc1	-31.0	-20.6	-32.0	-0.9	12.2	36.2
CCN(CCn1cccn1)C(=O)c1cc(COc2ccccc2SC)on1	-59.5	-3.2	-61.6	-19.9	24.0	44.5
C=C(CCC(=O)c1ccccc1)C(=O)c1ccccc1	-33.6	57.2*	x	5.5	69.9	102.6*
O=C(CSc1nnnn1-c1ccccc1Cl)Nc1ccc2c(c1)OCCO2	54.0*	75.8*	-24.9	7.2	-29.4	-38.1
Oc1ccccc1CNc1ccc(OC(F)(F)F)cc1	-19.4	-12.9	-9.8	-24.6	-59.6*	-64.2
CCOC(=O)c1sc(=NC(=O)c2cccc(OC)c2)n(C)c1C	-113.8	-37.2	x	-13.2	21.7	33.8
Cc1ccccc1-c1cnc2c(c1)C(=O)N([C@@H](C)CO)C[C@H](C)[C@@H](CN(C)C(=O)c1ccc(F)cc1)O2	x	x	-1.2	x	x	x
CCC(=O)NC(c1cccs1)c1ccc2cccnc2c1O (configuration not stated)	10.9	3.1	10.5	74.2*	6.4	2.6
CCOC(=O)c1sc(NC(=O)c2ccc(Cl)s2)cc1C	-35.9	-57.5	-65.6	-25.8	27.2	41.6
Clc1ccccc1Nc1nnc(-c2ccncc2)s1	59.8*	89.1*	u	36.2	-2.2	30.6
O=C(Nc1ccccc1N1CCCC1)C1CCN(C(=O)c2ccc(Cl)cc2)CC1	1.0	-2.1	4.4	-6.4	-4.8	-6.5
